Only some compounds are listed: those with a hit (about 4.6% of all), similar ones and a draw of the others.
TRHR PAM: qHTS for Small Molecule Agonists and Allosteric Enhancers of Human TRH Receptor: Primary Screen for Enhancers | TRHR cells, fluo-8 calcium fluorescence, EC20 TRH enhancement | AID 493056, 2011 | actives 0.66% (n = 360,000) | Thyrotropin-releasing hormone receptor (Homo sapiens), P34981 | enhancement, % at 2 µM; in the data active = enhancement above about 30%; note: 0% is about no effect
Target sequence (P34981 whole entry, looked up): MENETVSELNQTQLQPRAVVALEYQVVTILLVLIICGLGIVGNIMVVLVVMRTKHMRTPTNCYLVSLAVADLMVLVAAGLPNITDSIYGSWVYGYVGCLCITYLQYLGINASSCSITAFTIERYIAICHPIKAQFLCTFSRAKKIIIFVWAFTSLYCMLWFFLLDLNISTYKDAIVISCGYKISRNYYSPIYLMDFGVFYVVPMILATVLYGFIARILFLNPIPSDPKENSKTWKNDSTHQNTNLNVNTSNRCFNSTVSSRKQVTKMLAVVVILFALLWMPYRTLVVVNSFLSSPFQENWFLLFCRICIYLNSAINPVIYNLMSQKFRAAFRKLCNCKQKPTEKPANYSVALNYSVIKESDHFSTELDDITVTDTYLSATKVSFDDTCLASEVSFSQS
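Enhancer read-out: after compound pinning and an initial kinetic agonist-mode read, an EC20 of TRH (10 nM final) was injected and fluo-8 calcium signal (Ex 480/Em 530) followed at 1 s/cycle for 100 cycles in TRHR-expressing cells.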
Epigenetic derep: Quantitative High-Throughput Screen for Regulators of Epigenetic Control | AID 1865, 2009 | actives 0.2% (n = 280,000) | murine LDR cells, GFP reporter derepression, 30 h | Potency, µM (series often up to 53.9 µM), for the others: at the highest dose GFP activation, hits mostly activators; note: potency is the fitted concentration of half-maximal effect; % of control where 0% means no effect; nearly all actives have a fitted effect of over 60% in size
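GFP-positive cell count by laser-scanning cytometry (objects 20–120 um) after 30 h, 37 C compound exposure of murine LDR cells; reporter is CMV-GFP integrated at a silenced locus, inducible by HDAC or DNMT inhibitors.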
D1 PAM: Potentiators of Human D1 Dopamine Receptor: qHTS; actives 0.036% (n = 360,000); HEK293 TREx D1 cells, calcium flux, dopamine EC20 potentiation; AID 504651, 2011; potentiation, % at 10 µM; in the data active = potentiation above about 30%; note: 0% is about no effect
TRHR agonist: qHTS for Small Molecule Agonists and Allosteric Enhancers of Human TRH Receptor: Primary Screen for Agonists; Thyrotropin-releasing hormone receptor (Homo sapiens), P34981; TRHR cells, calcium flux fluo-8, FDSS agonist mode; activation, % at 2 µM; actives 0.18% (n = 360,000); AID 493084, 2011; in the data active = activation above about 30%; note: 0% is about no effect
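Read-out: compound-evoked intracellular calcium rise in TRHR cells, fluo-8 dye, kinetic FDSS fluorescence at 1 s/cycle following a 10-cycle baseline. Cells cultured overnight before dye loading (30 min–1.5 h, RT).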
D1 ag: Allosteric Agonists of the Human D1 Dopamine Receptor: qHTS; D(1A) dopamine receptor (Homo sapiens), P21728; HEK293 T-REx D1 cells, calcium flux, agonist mode; activation, % at 2 µM; actives 1% (n = 360,000); AID 504660, 2011; in the data active = activation above about 30%; note: 0% is about no effect
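Tetracycline-induced HEK293 TREx D1 cells, force-coupled to calcium signalling, were dye-loaded with a no-wash calcium kit. Compound was pin-added after a 10 s baseline. Fluorescence was read kinetically at 1 cycle/s for 180 s, with calcium rises flagged as agonism.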
D1 antagonist: Antagonist of Human D 1 Dopamine Receptor: qHTS; HEK293 TREx D1 cells, calcium flux, dopamine EC80; stronger effect = lower value; activity change, negative = inhibition, % at 10 µM; actives 3.2% (n = 360,000); AID 504652, 2011; in the data active = activity change below about -30%; note: % is set by controls: 0 for no effect and ±100 for the full control effect
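HEK293 T-REx cells expressing inducible, force-coupled D1 receptor; no-wash Ca dye, 30–90 min RT. Cmpd → 180 s read at 1 Hz → EC80 DA → 180 s read.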
C127i cell count: Parental Cell Counter Screen Assay for Epigenetic Modulators: Hit Validation; shares compounds with Epigenetic derep; mouse c127i parental cells, fluorescent cell count, 30 h; Potency, µM, without a hit: at the highest dose fluorescent cell count, hits mostly activators; actives 20% (n = 60); AID 493065, 2011
HCC4017 viab: HCC4017 Cell Viability Secondary Assay for qHTS Assay for Epigenetic Modulators; shares compounds with Epigenetic derep; HCC4017 NSCLC viability, CellTiter-Glo ATP luminescence, 72 h; Potency, µM (doses to about 46.1 µM), inactives show at the highest dose activity change, negative = cytotoxicity, hits mostly cytotoxic; actives 30% (n = 45)
H358 viab: H358 Cell Viability Secondary Assay for qHTS Assay for Epigenetic Modulators: Round 2 | shares compounds with Epigenetic derep | H358 NSCLC viability, ATP luminescence, 72 h | Potency, µM (titrated, usually from 46.1 µM), without a hit: at the top dose activity change, negative = viability loss, actives largely listed as cytotoxic | actives 30% (n = 45)
An asterisk follows results filed as active; ? = inconclusive; nt = no result given; [ ] = remark or other dose. Unless noted, calls come from the whole dose curve; as a rule, active = well fitted curve in the direction sought with a large enough effect; inconclusive = small, poorly fitted or top-dose-only effect, or another doubt; inactive = no such curve, though single readings can be large; an effect the other way counts as inactive or inconclusive.

SMILES | TRHR PAM | Epigenetic derep | D1 PAM | TRHR agonist | D1 ag | D1 antagonist | C127i cell count | HCC4017 viab | H358 viab
CC(C)(C)OC(=O)N1CCC(c2c(C(=O)Nc3cccc(C(F)(F)F)c3)cnn2-c2ccc(F)cc2F)CC1 | 14.0 | -0.2% | -4.1 | 1.4 | 4.3 | -24.6 | nt | nt | nt
Cc1ccc(-c2onc(C)c2C)cc1S(=O)(=O)NCc1ccco1 | -1.0 | 3.4% | -3.8 | -0.5 | 1.7 | -1.0 | nt | nt | nt
CCOc1cc(C(=O)N2CC(=O)Nc3ccc(C)cc3C2c2ccccc2)cc(OCC)c1OCC (centres undefined) | 2.7 | ? | 0.5 | 0.3 | 0.1 | 3.7 | nt | nt | nt
Cc1ccc(C)c(NC(=O)c2cnc3sc(N4CCOCC4)nn3c2=O)c1 | -1.4 | 0.0% | -2.7 | -0.7 | 0.9 | 6.1 | nt | nt | nt
COc1ccc(N2CCN(C(=O)C3CCCN(S(=O)(=O)c4ccc5c(c4)CCCN5C(C)=O)C3)CC2)cc1 (centres undefined) | 4.4 | 0.0% | -2.1 | -0.4 | 0.9 | -23.9 | nt | nt | nt
CC(=O)OC[C@@H]1O[C@H](C/C=N\O[C@@H](C)CN2CCCc3nc(C)c(C)cc32)C=C[C@@H]1OC(C)=O | nt | 0.8%[10.1 µM] | nt | nt | nt | nt | nt | nt | nt
Cc1cc(NC(=O)CCc2ccccc2)c([N+](=O)[O-])cc1C | -1.2 | 1.1% | 0.6 | -0.4 | 1.5 | 0.9 | nt | nt | nt
CC1=C/C(=N\NC(=S)Nc2cccnc2)CC(C)(C)C1 | -4.1 | 6.31µM* | -4.7 | 0.5 | 3.5 | -8.0 | 2.0% | ? | -36.8%
CCN(CC(=O)Nc1ccc(NC(C)=O)cc1)C(=O)CCCOc1ccc(C(C)(C)C)cc1 | 4.9 | nt | 6.6 | 1.1 | 31.8* | 0.0 | nt | nt | nt
O=C(COc1ccc2ccc(=O)oc2c1)N1CC[C@@]2(O)CCCC[C@H]2C1 | -3.2 | nt | -9.6 | 0.1 | 0.4 | -49.1* | nt | nt | nt
CC(=O)[C@@]1(O)CC[C@H]2[C@H]3C[C@@H](C)C4=CC(=O)C=C[C@]4(C)[C@@]3(F)[C@@H](O)C[C@]21C | nt | 0.0%[16.9 µM] | nt | nt | nt | nt | nt | nt | nt
COc1ccccc1OCC(=O)N/N=C/C=C/c1ccc([N+](=O)[O-])o1 | 13.2 | 10µM* | 8.8 | -1.2 | -1.7 | 3.6 | 4.0% | ? | 14.1µM*
COCCNC(=S)N/N=C(\C)c1ccccc1O | 10.5 | 4.47µM* | -1.6 | -0.2 | 0.1 | -11.3 | 4.0% | ? | ?
CCCCN(Cc1cccs1)S(=O)(=O)c1cc(-c2cc(C)no2)ccc1C | 4.5 | 1.0% | -2.4 | 2.2 | 24.0 | -1.5 | nt | nt | nt
CCCn1c2ccccc2c2cnn(CC(=O)N(Cc3ccccc3)C(C)C)c(=O)c21 | -9.4 | -0.4% | -1.9 | 1.4 | 0.0 | 2.6 | nt | nt | nt
N=c1n(CC(=O)c2ccc([N+](=O)[O-])cc2)c2ccccc2n1Cc1ccccc1Cl | 5.9 | ? | 8.3 | 1.5 | 1.4 | -3.8 | 7.0% | 12.5µM* | ?
Cc1cc(Cl)ccc1NC(=O)C1CCN(c2nnc(-n3c(C)ccc3C)s2)CC1 | -3.1 | 14.2% | -4.2 | -0.5 | 2.8 | -6.0 | nt | nt | nt
CC(=O)[C@H](CC(C)C)NC(=O)[C@@H](CC(C)C)NC(=O)[C@H](CC(C)C)NC(=O)OCc1ccccc1 | nt | 5.01µM* | nt | nt | nt | nt | 1.0% | nt | nt

Source: PubChem (National Center for Advancing Translational Sciences (NCATS))
